Compounds with a hit are over-represented: about 5.7% of the library has one in this group of screens.
S2 tox: Viability Counterscreen for Primary qHTS for Inhibitors of ATXN expression | S2 cells (HEK-293 line with an ATXN2-luciferase reporter) viability, CellTiter-Fluor protease fluorescence, 24 h | 400,000 tested, 0.49% active | Potency, µM (top dose mostly 56.7 µM), actives largely listed as cytotoxic; further: potency means the concentration at half of the fitted maximal effect; nearly all actives have a fitted effect of over 40% in size
TGFb inhibitor: qHTS for Inhibitors of TGF-b. HepG2 CAGA-GFP TGF-b/SMAD3 reporter, GFP fluorescence, 18 h; TGF-beta stimulated, 500 pg/mL final. Potency, µM (highest dose often 46.1 µM), for the others: top-dose activity, negative = inhibition, actives largely listed as inhibitors. AID 588855, 2011. 410,000 tested, 1.2% active; further: potency means the concentration at half of the fitted maximal effect; on the % scale 0 is the no-effect control and ±100 the full control effect; nearly all actives have a fitted effect of over 65% in size
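Cell-based qHTS in HEPG2 carrying a CAGA-GFP Smad reporter; compounds added before 500 pg/mL final TGF-beta, 18 h incubation at 37 degrees C, GFP fluorescence quantified per cell by imaging cytometry.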
IL-1B inflam inh: qHTS for Inhibitors of Inflammasome Signaling: IL-1-beta AlphaLISA Primary Screen | 360,000 tested, 4.7% active | activity change, % at 57.5 µM | AID 743279, 2014 | THP-1 LPS/ATP IL-1B secretion, AlphaLISA, 16 h; stronger effect = lower value; in the data active means activity change below about -50%; inconclusive means mostly about -30% to -49%; further: on the % scale 0 is the no-effect control and ±100 the full control effect
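Secreted IL-1B measured by AlphaLISA bead assay after 16 h compound exposure of THP-1 cells; compounds (final up to 57.5 uM) added 1 h before LPS (250 ng/mL) and ATP (1.25 mM) stimulation; lower signal means less secretion.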
HepG2 viability: qHTS for Inhibitors of TGF-b: Cytotox Counterscreen. Potency, µM (doses to about 46.1 µM), inactives show top-dose activity change, negative = cytotoxicity, usual class: cytotoxic. HepG2 CAGA-GFP viability, ATP luminescence, 18 h. 410,000 tested, 0.76% active. AID 588856, 2011; further: potency means the concentration at half of the fitted maximal effect
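CellTiter-Glo luminescence gave cytotoxicity after 18 hours at 37 degrees C. The cells were HepG2 CAGA-GFP in 1% FBS DMEM, stimulated with 500 pg/mL TGF-beta after compound addition. %Activity was normalised to no-cell wells (complete cell-killing) and DMSO (no toxicity), and curves were fitted and classified.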
ATXN2 expr inh: Primary qHTS for Inhibitors of ATXN expression | HEK-293 ATXN2-luciferase reporter, luminescence, 24 h | Potency, µM (top dose mostly 57 µM), for inactives: top-dose activity change, negative = inhibition, actives largely listed as inhibitors | 360,000 tested, 0.72% active | AID 1745845, 2022; further: potency means the concentration at half of the fitted maximal effect; on the % scale 0 is the no-effect control and ±100 the full control effect; nearly all actives have a fitted effect of over 55% in size
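ATXN2-luciferase reporter cells (luciferase flanked by upstream and downstream ATXN2 gene portions) were treated 24 h at 37 °C with compounds at up to 57 uM. SteadyGlo luminescence gave expression; GF-AFC fluorescence gave viability.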
* marks the source's active call; other numbers are inactive results; i = inactive; ? = inconclusive; / = no result shown. Unless noted, the call rests on the fitted dose curve; in most records, active means well fitted curve in the direction sought with a large enough effect; inconclusive means small, poorly fitted or top-dose-only effect, or another doubt; inactive means no such curve, though single readings can be large; an effect the other way counts as inactive or inconclusive.

SMILES	S2 tox	TGFb inhibitor	IL-1B inflam inh	HepG2 viability	ATXN2 expr inh
O=C(Nc1ccccc1)Nc1ccc(F)c([N+](=O)[O-])c1	i	?	-90.4*	-35.2%	6.2%
Cc1cc(OCCCn2ccnc2)ccc1[N+](=O)[O-]	i	30.8%	-78.6*	8.7%	-7.5%
N#CC1=C(N)NC(SCC(=O)c2ccc(Cl)cc2)=C(C#N)C12CCCC2	i	?	-72.1*	-14.4%	-7.9%
C=CC[C@@H](CC(=O)N[C@H](CO)Cc1ccccc1)C(=O)N[C@H](COC(=O)[C@@H](CC=C)Cc1ccc(F)cc1)C(C)(C)C	?	?	?	-26.1%	?
CC(=O)Nc1ccc(NC(=O)C(C)c2cccc(C(=O)c3ccccc3)c2)cc1 (stereo unspecified)	i	3.2%	-3.6	7.4%	0.6%
Cc1cc(C)c2cc(C(=O)N3CCC(N4CCCCC4)CC3)[nH]c2c1	i	10.9%	-10.5	-6.5%	-13.3%
Cc1cc(NC(=O)c2ccccc2NS(=O)(=O)c2c(C)c(C)cc(C)c2C)no1	i	?	23.6	-20.7%	-2.0%
CC(C)C1=CC(=Nc2ccc(S(N)(=O)=O)cc2)C=C(C(C)C)C1=O	i	?	-56.9*	11.2µM*	-17.0%
Cc1cc(OCc2cc(C(=O)NC(C)c3c(C)nn(C)c3C)no2)cc(C)c1Cl (stereo unspecified)	i	11.2µM*	-28.5	-31.6%	?
C(=NN=C1c2ccccc2-c2ccccc21)c1c[nH]c2ccccc12	18.9µM*	?	-102.7*	6.7%	0.0%
O=C(CSc1nc(Cc2ccccc2)nc2ccccc12)Nc1ccc2c(c1)OCCO2	i	-5.7%	-0.5	-35.9%	-15.3%
Cc1cc(C(=O)CN2C(=O)CN(C)C2=O)c(C)n1-c1cccc(S(=O)(=O)N2CCOCC2)c1	i	-1.8%	-9.6	-2.4%	/
OC(CNCc1ccc(F)cc1)(c1ccc(F)cc1)c1ccc(F)cc1	/	-14.7%	-54.7*	-80.7%	/
Cc1ccc(S(=O)(=O)c2nnn3c2nc(NC(C)C)c2sccc23)cc1	/	10µM*	/	15.8µM*	/
O=C(/C=C/c1cccc([N+](=O)[O-])c1)c1ccc2c(c1)OCCO2	i	?	0.0	-30.8%	-4.6%
Cc1cc(C(=O)CSc2nc3ccccc3[nH]2)c(C)n1CC1CCCO1 (stereo unspecified)	17.8µM*	?	-7.0	-1.9%	?
COc1ccc(C(=O)c2oc3ccccc3c2NC(=O)c2nc(SC)ncc2Cl)cc1Cl	i	-2.0%	/	2.7%	5.1%
O=C(CCS(=O)(=O)Cc1ccccc1)Nc1ncc([N+](=O)[O-])s1	i	0.0%	-106.7*	-14.7%	26.1%
O=[N+]([O-])c1cccnc1N1CCN(c2ccccc2F)CC1	i	-2.7%	-2.9	4.8%	19.2%
COc1ccccc1-c1ccnc(-n2ncc(C(=O)NCCc3ccccn3)c2C)n1	i	/	/	/	/
CCc1ccn2cc(-c3ccc4c(c3)OCO4)nc2c1	?	-22.9%	-16.3	-61.7%	3.55µM*
COc1cc(OC)c(C=CS(=O)(=O)Cc2ccc(OC)c(NCC(=O)O)c2)c(OC)c1	/	/	/	/	-1.9%
COc1ccc(N2CCN(C(=O)c3nc(SC)ncc3Cl)CC2)cc1	i	15.5%	/	1.6%	-7.8%
CCc1ccc(NC(=O)c2ccc(F)c(S(=O)(=O)NC3CCCCCC3)c2)cc1	/	11.2µM*	/	-16.9%	/
CN(C)c1ccc(/C=C/c2ccnc3ccc(O)cc23)cc1	/	18.7%	/	-35.9%	/
SMILES	S2 tox	TGFb inhibitor	IL-1B inflam inh	HepG2 viability	ATXN2 expr inh
CCN(CC(=O)Nc1ccccc1C(F)(F)F)C(=O)c1cccc(N2C(=O)CCC2=O)c1	i	-29.7%	10.1	8.9%	-4.7%
O=S(=O)(c1ccccc1)N1CCN(C(=S)NCCc2ccccc2)CC1	i	-17.1%	-51.0*	3.0%	1.6%
Cc1noc(/C=C/c2ccccc2F)c1S(=O)(=O)N1CCC(C(=O)N(C)Cc2ccco2)CC1	/	?	/	-18.5%	/
O=S(=O)(Nc1ccccc1)c1ccc(-c2cnc(C3CC3)o2)cc1	i	?	9.5	-47.0%	/
Cc1ccccc1NC1=C(Cl)C(=O)N(C2CCCCC2)C1=O	i	-11.4%	-93.3*	-53.8%	3.3%
NC(=O)[C@@H]1CC2(CC(c3cccc(NC(=O)COc4ccc(Cl)cc4)c3)=NO2)CN1C(=O)c1ccccc1 (stereo partly specified)	?	?	-65.1*	-15.0%	-23.7%
O=C(COC(=O)c1nc(Cl)ccc1Cl)Nc1ccc(Cl)cn1	i	7.7%	10.9	2.4%	4.0%
O=C1COCCN1	/	-11.9%	/	-2.1%	/
COc1cc(CNCc2ccccn2)ccc1OCC(N)=O	i	-21.1%	10.4	-7.1%	1.6%
NC(=O)CSc1cn(Cc2ccc(F)cc2)c2ccccc12	i	-19.9%	-0.2	-26.6%	-24.1%
COC1=C(c2ccccc2)C(=O)c2ccccc2C1=O	/	11.2µM*	-168.8*	22.4µM*	?
CCCN=C(N)/C(C(=O)OCC)=C(\O)c1ccc(OC)cc1	i	4.7%	-9.1	1.3%	5.2%
C#CCOCCOCCOCCNc1nc(N2CCN(C(=O)CCCCCCCCCCNC(=O)[C@H](CCCCN)n3cc(C)nn3)CC2)nc(N2CCN(C(=O)CCCCCCCCCCNC(=O)[C@@H]([C@H](C)O)n3cc(C)nn3)CC2)n1	/	?	-60.0*	-40.6%	?
Cc1cc(NCCN2CCOCC2)c2ccc3ccccc3c2n1	?	5.4%	-82.2*	-14.8%	?
CCOC(=O)CN(c1cc([N+](=O)[O-])ccc1OC)S(C)(=O)=O	i	11.4%	-60.4*	-10.8%	-14.3%
CN1/C(=C\C(=S)NC(=O)c2ccccc2Cl)C(C)(C)c2ccccc21	i	-22.3%	-53.5*	-11.7%	-14.2%
Cc1ccccc1C(=O)N1CCN(c2ccc(NC(=S)NC(=O)c3ccco3)cc2)CC1	14.1µM*	?	?	-23.9%	/
CC1=Nc2ccc(C)c3nc(C)cc(c23)N1c1ccc(C)cc1	i	22.0%	0.0	-21.2%	2.9%
CC1=CC(=O)C(C(C)C)=C/C1=N\OC(=O)c1cccc2nc(C)oc12	i	?	1.0	6.1%	15.3%
O=C(N/N=C/c1cc(Br)c(O)c(Br)c1O)c1cccnc1	?	-5.3%	60.5	0.3%	/
COc1cc(/C=N/NC(=O)Nc2ccccc2)ccc1OC(C)=O	i	6.5%	10.0	-8.5%	77.3%
